Results on 39 compounds are retold here after PubChem BioAssay.

The experiment is described as follows: Wnt pathway potentiators raising nuclear beta-catenin – imaging, WNT3A-conditioned medium, mouse C2C12, NPC library, primary screen (AID 1117326). Further: reference of the scale not given here. The note with it: stimulation, at 2 µM, stronger effect = higher value.
Regarding `OCCN1CCN(CCCN2c3ccccc3Sc3ccc(C(F)(F)F)cc32)CC1`, the nuclear beta-catenin stimulation was determined as 6.3%.

For the compound `NS(=O)(=O)c1cc2c(cc1Cl)NC=NS2(=O)=O`, the nuclear beta-catenin stimulation was 3%.

As to `O=C1C(CCS(=O)c2ccccc2)C(=O)N(c2ccccc2)N1c1ccccc1` (centres undefined), the nuclear beta-catenin stimulation was 0%.

As for `Cc1ccc(-c2cc(C(F)(F)F)nn2-c2ccc(S(N)(=O)=O)cc2)cc1`, the nuclear beta-catenin stimulation is 0.5%.

On to `CN[C@H]1CC[C@@H](c2ccc(Cl)c(Cl)c2)c2ccccc21`, for which the nuclear beta-catenin stimulation was -1.4%.

Consider `Cc1ccccc1C(OCCN(C)C)c1ccccc1` (centres undefined), for which the nuclear beta-catenin stimulation stood at 1.7%.

Consider `CCc1nc(N)nc(N)c1-c1ccc(Cl)cc1`, for which the nuclear beta-catenin stimulation was 69.7%.

Turning to `COc1cc2nc(N(C)CCCNC(=O)C3CCCO3)nc(N)c2cc1OC` (centres undefined), the nuclear beta-catenin stimulation was determined as 1.8%.

For `CN(C)CCOC(c1ccc(Cl)cc1)c1ccccn1` (centres undefined), the nuclear beta-catenin stimulation turned out to be 0.3%.

On to `N[C@@H](C(=O)N[C@@H]1C(=O)N2C(C(=O)O)=C(Cl)CS[C@H]12)c1ccccc1`, for which the nuclear beta-catenin stimulation is 1.1%.

With `Nc1ncn([C@@H]2O[C@H](CO)[C@@H](O)[C@H]2O)c(=O)n1`, the nuclear beta-catenin stimulation came out at 1.8%.

Turning to `NCc1ccc(S(N)(=O)=O)cc1`, the nuclear beta-catenin stimulation amounted to 0.2%.

With `Cc1ncc([N+](=O)[O-])n1CC(C)O` (centres undefined), the nuclear beta-catenin stimulation was found to be 1.6%.

On to `Cc1ccc(C)c(OCCCC(C)(C)C(=O)O)c1`, for which the nuclear beta-catenin stimulation is 1.2%.

`CN1CCCC(n2nc(Cc3ccc(Cl)cc3)c3ccccc3c2=O)CC1` (centres undefined): the nuclear beta-catenin stimulation is 1.7%.

In the case of `NS(=O)(=O)c1cc2c(cc1C(F)(F)F)NC(Cc1ccccc1)NS2(=O)=O` (centres undefined), the nuclear beta-catenin stimulation turned out to be 1.7%.

For the compound `COC1=CC(=O)C[C@@H](C)[C@]12Oc1c(Cl)c(OC)cc(OC)c1C2=O`, the nuclear beta-catenin stimulation is 0.3%.

As for `Cc1cn([C@H]2C[C@H](N=[N+]=[N-])[C@@H](CO)O2)c(=O)[nH]c1=O`, the nuclear beta-catenin stimulation worked out at 1.3%.

`CN(CCOc1ccc(CC2SC(=O)NC2=O)cc1)c1ccccn1` (centres undefined): the nuclear beta-catenin stimulation amounted to 0.1%.

As for `COc1ccc(OC)c(C(O)CNC(=O)CN)c1` (centres undefined), the nuclear beta-catenin stimulation was found to be 4.9%.

Consider `OC(CCN1CCCC1)(c1ccccc1)C1CCCCC1` (centres undefined), for which the nuclear beta-catenin stimulation worked out at 4.9%.

For `NC(=O)N1c2ccccc2CC(=O)c2ccccc21`, the nuclear beta-catenin stimulation is 1.3%.

For `CCCNCC(O)COc1ccccc1C(=O)CCc1ccccc1` (centres undefined), the nuclear beta-catenin stimulation came out at 0.1%.

As to `C/C=C/C(=O)N(CC)c1ccccc1C`, the nuclear beta-catenin stimulation amounted to 0.9%.

For the compound `CCCCCCNC(=O)n1cc(F)c(=O)[nH]c1=O`, the nuclear beta-catenin stimulation was 9.5%.

Regarding `NC(=O)c1cnccn1`, the nuclear beta-catenin stimulation is -0.7%.

Turning to `CN(C)CCc1c[nH]c2ccc(C[C@H]3COC(=O)N3)cc12`, the nuclear beta-catenin stimulation was found to be 1.8%.

For `COc1ccccc1OCC(O)COC(N)=O` (centres undefined), the nuclear beta-catenin stimulation was -1.9%.

Take `COC(=O)Nc1nc2ccc(C(=O)c3ccccc3)cc2[nH]1`: the nuclear beta-catenin stimulation stood at 42.2%.

For the compound `CCn1cc(C(=O)O)c(=O)c2cc(F)c(N3CCN(C)CC3)cc21`, the nuclear beta-catenin stimulation came out at 1.2%.

Consider `Cn1cnc([N+](=O)[O-])c1Sc1ncnc2nc[nH]c12`, for which the nuclear beta-catenin stimulation was found to be 0.7%.

On to `c1ccc2[nH]c(-c3cscn3)nc2c1`, for which the nuclear beta-catenin stimulation turned out to be 1.4%.

On to `Cc1onc(-c2c(Cl)cccc2Cl)c1C(=O)N[C@@H]1C(=O)N2[C@@H]1SC(C)(C)[C@@H]2C(=O)O`, for which the nuclear beta-catenin stimulation amounted to 1.3%.

Consider `Clc1ccc2c(c1)C(N1CCNCC1)=Nc1ccccc1O2`, for which the nuclear beta-catenin stimulation was -0.6%.

Take `CO[C@@]1(NC(=O)Cc2cccs2)C(=O)N2C(C(=O)O)=C(COC(N)=O)CS[C@@H]21`: the nuclear beta-catenin stimulation was -0.5%.

Turning to `CCc1cccc2c3c([nH]c12)C(CC)(CC(=O)O)OCC3` (centres undefined), the nuclear beta-catenin stimulation was found to be 0.3%.

For the compound `CC(C)(C)NCC(O)COc1cccc2c1C[C@H](O)[C@H](O)C2` (some centres undefined), the nuclear beta-catenin stimulation is -0.2%.

As for `O=S(=O)(O)CCS`, the nuclear beta-catenin stimulation was 1.8%.

Turning to `O=c1[nH]cc(F)c(=O)[nH]1`, the nuclear beta-catenin stimulation was 1.7%.
